Here are results for 12 compounds from ChEMBL document CHEMBL3433997, “St. Jude Leishmania screening dataset” (2016).

Values joined by “and” are separate entries in the source; they are usually repeats but may differ in a detail not shown here. Identical values can stand only once.

Type in all cases: functional
Assay [1] has as its target Solute carrier family 2, facilitated glucose transporter member 1 (Homo sapiens) (UniProt P11166). Description: ST_JUDE_LEISH: Cytotoxicity at 2uM final concentration against transgenic Leishmania Mexicana promastigotes LmGLUT1 that are glucose transport deficient and complemented with the human glucose transporter GLUT1. Activity is measured by DNA content using SYBR green in vitro.

Assay [2] concerns the target Hexose transporter 1 (Plasmodium falciparum) (UniProt O97467). In words: ST_JUDE_LEISH: Cytotoxicity at 2uM final concentration against transgenic Leishmania Mexicana promastigotes LmPfHT that are glucose transport deficient and complemented with the Plasmodium falciparum hexose transporter. Activity is measured by DNA content using SYBR green in vitro.
Assay [3] deals with Glucose transporter (Leishmania mexicana) (UniProt O61059). Description: ST_JUDE_LEISH: Cytotoxicity at 2uM final concentration against transgenic Leishmania Mexicana promastigotes LmGT2 that are glucose transport deficient and complemented with the L. Mexicana glucose transporter 2. Activity is measured by DNA content using SYBR green in vitro.

Solute carrier family 2, facilitated glucose transporter member 1 (Homo sapiens), sequence (P11166 whole entry): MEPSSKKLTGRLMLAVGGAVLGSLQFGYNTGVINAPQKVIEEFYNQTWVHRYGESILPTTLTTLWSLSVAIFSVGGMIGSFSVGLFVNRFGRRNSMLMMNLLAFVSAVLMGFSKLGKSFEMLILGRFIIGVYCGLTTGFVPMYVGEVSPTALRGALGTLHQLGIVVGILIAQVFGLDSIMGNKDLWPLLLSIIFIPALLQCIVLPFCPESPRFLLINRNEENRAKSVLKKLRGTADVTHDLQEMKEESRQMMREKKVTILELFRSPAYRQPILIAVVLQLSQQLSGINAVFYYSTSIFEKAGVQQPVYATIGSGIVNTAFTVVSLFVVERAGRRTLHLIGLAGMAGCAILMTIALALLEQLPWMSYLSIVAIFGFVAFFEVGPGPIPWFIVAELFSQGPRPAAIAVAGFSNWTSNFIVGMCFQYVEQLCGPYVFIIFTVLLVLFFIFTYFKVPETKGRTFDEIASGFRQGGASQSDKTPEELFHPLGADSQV

By inhibition is commonly meant the drop in the measured response relative to a control, in per cent. As to `CC(C)NC(=O)Cn1cc(C2CCN(CC3CCN(C(=O)/C=C/c4ccc(Cl)c(Cl)c4)CC3)CC2)c2ccccc21`, the inhibition in assay [1] turned out to be 1.44%; in assay [2], 0.25%; in assay [3], 1.41%.
The matching figures for `COc1ccc(CC(C)NCC(O)c2cccc(Br)c2)cc1` (stereo unspecified): 10.3%, 8.65% and 9.13%.
The matching figures for `Cc1[nH]c2ccccc2c1C1=CCN(CCCCCC23CCCc4cccc(c42)NC3=O)CC1` (stereo unspecified): 2.18%, 2.47% and 3.51%.
For the compound `O=C(C=Cc1ccccc1C(F)(F)F)NC1CCC(CN2CCC(c3c[nH]c4ccccc34)CC2)CC1` (stereo unspecified), the inhibition was 8.82% and 9.04% in assay [1]; 5.1% and 5.78% in assay [2]; 5.23% and 4.7% in assay [3].
As for `NCC(=O)c1cc2c(cc1N)OCCO2`, the inhibition in assay [1] was determined as 8.91%; in assay [2], 9.43%; in assay [3], 3.9%.
With `CC[C@H]1CN2CCc3cc(OC)c(OC)cc3[C@@H]2C[C@@H]1C[C@H]1NCCc2c1cc(OC)c(O)c2Cl`, the results for the inhibition in assay [1], in assay [2] and in assay [3] were 94.8%, 98.3% and 89.3%, respectively.
For the compound `O=C(/C=C/c1ccc(O)cc1)NC1CCC(CN2CCC(c3c[nH]c4ccccc34)CC2)CC1` (stereo unspecified), the inhibition in assay [1] is -4.73%; in assay [2], -2.63%; in assay [3] it was -0.07%.
For the compound `O=C(NC1CCC(CN2CCC(c3c[nH]c4ccccc34)CC2)CC1)c1cc(-c2ccc(F)cc2F)ccc1O` (stereo unspecified), the inhibition in assay [1] was 0.76%; in assay [2] it was 0.13%; in assay [3], 0.42%.
The matching figures for `COCCNCc1ccc(-c2ccc(CN(C(=O)NC3CCCCC3)C3CCN(Cc4ccccc4)CC3)cc2)cc1`: 2.65%, 2% and -1.48%.
The matching figures for `Cc1ccc(CC(C)(C)NCC(O)c2cccc(C(F)(F)F)c2)cc1` (stereo unspecified): 2.49%, 2.91% and 3.49%.
The matching figures for `CC(Cc1ccc(OCc2ccc(CCN(C)C)cc2)cc1)NCCc1cccc(Cl)c1` (stereo unspecified): 1.8%, 0.77% and -2.69%.
For the compound `Cc1[nH]c2ccccc2c1C1=CCN(CC2CC2C(=O)c2ccccc2)CC1` (stereo unspecified), the inhibition in assay [1] was 10.7%; in assay [2], 9.13%; in assay [3], 8.4%.
